Screening results deposited in PubChem BioAssay by National Center for Advancing Translational Sciences (NCATS).
RORgamma inh – qHTS for inhibitors of ROR gamma transcriptional activity; Nuclear receptor ROR-gamma (Mus musculus), P51450; Drosophila S2 Gal4-RORgamma UAS-luciferase reporter, 20 h; Potency, µM (titrated, usually from 53.6 µM), for the others: top-dose activity change, negative = inhibition, hits mostly inhibitors; 5.4% of 310,000 active; note: potency is the fitted concentration of half-maximal effect; nearly all actives have a fitted effect of over 60% in size
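Schneider cells (Drosophila), stable Gal4 DBD–ROR gamma + UAS-luc; 1 hr cmpd preincubation; Cu2+ induction 700 uM final; 20 hr ambient; luminescence.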
CtBP-E1A blk – qHTS Assay for Inhibitors of the CtBP/E1A Interaction; CtBP / adenovirus E1A interaction (AlphaScreen); 0.49% of 340,000 active; AlphaScreen GST-E1A/His-CtBP binding, 1536-well; stronger effect = lower value; activity change, % (test concentration not listed); AID 651724, 2012; in the data active = activity change below about -65%; inconclusive = mostly about -30% to -63%
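In 5 uL wells, 23 nL compound meets equimolar GST-E1A and His-CtBP (5X stock 125 nM each) for 2 h, 37 °C. Beads (5X, 50 ug/mL) then 1 h, 37 °C, dark.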
Six1-Eya2 inh – qHTS Assay for Inhibitors of the Six1/Eya2 Interaction. AlphaScreen GST-Six1/His-Eya2 binding, biochemical; stronger effect = lower value. activity change, % (no concentration beside the values). 0.56% of 360,000 active. Homeobox protein SIX1 (Homo sapiens) + Protein phosphatase EYA2 (Homo sapiens), …; in the data active = activity change below about -65%; inconclusive = mostly about -30% to -63%
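AlphaScreen luminescence read after one hour at 37 °C in darkness. Pin-transferred compounds met GST-Six1 and His-Eya2 protein (5X stock 250 nM/500 nM) plus glutathione donor and Ni-chelate acceptor beads (5X, 50 ug/mL).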
Gal4-VP16 FLuc – VP16 counterscreen qHTS for inhibitors of ROR gamma transcriptional activity. Potency, µM (titrated, usually from 53.6 µM), without a hit: at the highest dose activity, negative = inhibition, usual class: inhibitors. AID 2546, 2010. 3.5% of 310,000 active. Drosophila S2 Gal4-VP16 UAS-luciferase, luminescence, 20 h;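 note: Gal4-VP16 expression switched on by copper sulfate through the metallothionein promoter; potency is the fitted concentration of half-maximal effect; nearly all actives have a fitted effect of over 50% in size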
PKM2 act – qHTS Assay for Activators of Human Muscle isoform 2 Pyruvate Kinase | Pyruvate kinase PKM (Homo sapiens), P14618 | purified PKM2, Kinase-Glo ATP luminescence, activation; response scale: 0% is enzyme alone, no compound | Potency, µM (series often up to 57.5 µM), inactives show top-dose activation, usual class: activators | 0.34% of 260,000 active | AID 1631, 2009; note: potency is the fitted concentration of half-maximal effect; nearly all actives have a fitted effect of over 55% in size
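Purified hPK-M2 (>95% pure) converted ADP (0.1 mM final) to ATP with 0.5 mM PEP in 50 mM imidazole pH7.2, KCl, MgCl2, Tween 20, BSA; 1 h at room temperature. ATP detected by Kinase-Glo luminescence.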
An asterisk follows results filed as active; ? = inconclusive; nt = no result given; [ ] = remark or other dose. Shown are actives, neighbours in structure and some others; about 5.6% of the full set was active somewhere. Unless noted, calls come from the whole dose curve; as a rule, active = well fitted curve in the direction sought with a large enough effect; inconclusive = small, poorly fitted or top-dose-only effect, or another doubt; inactive = no such curve, though single readings can be large; an effect the other way counts as inactive or inconclusive. % is set by controls: 0 for no effect and ±100 for the full control effect.

SMILES	RORgamma inh	CtBP-E1A blk	Six1-Eya2 inh	Gal4-VP16 FLuc	PKM2 act
COc1ccc(N2C(=O)/C(=C\c3ccco3)N=C2SCC(=O)N(C(C)C)C(C)C)cc1Cl	?	-6.4	1.3	10µM*	?
CC1=Nc2ccccc2/C1=C/c1nc(-c2ccc(C)s2)oc1O	-2.5%	nt	-2.1	?	-10.9%
Cc1ccc(NC(=S)N=Nc2c(O)n(C)c3ccc(S(=O)(=O)N4CCOCC4)cc23)cc1C	0.708µM*	-8.4	-0.4	3.16µM*	0.1%
CCn1c(SCC(=O)Nc2cc(C)on2)nc2c1c(=O)n(C)c(=O)n2C	0.0%	9.1	5.0	1.9%	25.0%
Cc1ccc(C(=O)NNC2=Nc3cccc4cccc2c34)cc1	0.891µM*	3.5	-1.4	1.41µM*	0.5%
Cc1ccccc1N=C1c2ccccc2C(=O)C1[N+](=O)[O-] (stereo not drawn)	0.1%	nt	3.1	-7.6%	-5.2%
CCOc1ccc(NC(=O)CSc2nc(C)cc(C)n2)cc1	-5.6%	7.1	2.0	0.1%	6.9%
Cc1ccc(/C=C/C(=O)N2CC(=O)Nc3ccccc32)o1	?	0.3	-6.9	15.8µM*	16.5%
Oc1cccc2ccc(/C=C/c3cccs3)nc12	12.6µM*	12.9	4.1	?	-9.9%
CC1CN(C(=O)CCc2cc(C(C)(C)C)c(O)c(C(C)(C)C)c2)CC(C)O1 (stereo not drawn)	-10.8%	2.5	7.2	5.4%	-1.1%
Cc1cc(N2CCCC2)nc2ccccc12	-10.9%	nt	8.9	7.9%[10 µM]	-4.8%
CCOc1cc(/C=C2\SC(=N)N(c3nonc3N)C2=O)ccc1OCCN1CCOCC1	3.16µM*	nt	-27.5	?	-8.7%
CCCCn1c(O)c(N=Nc2ccccc2O)c2ccccc21	nt	-17.3	-20.2	nt	nt
CC(/C=C/c1ccc(N(C)C)cc1)=N\N=C(/N)SC1CC(=O)N(c2ccc(C(=O)O)cc2)C1=O (stereo not drawn)	0.794µM*	-5.6	-10.1	2.24µM*	-0.3%
Cc1cccc(-n2c(-c3ccncc3)n[nH]c2=S)c1C	-27.7%	10.4	12.7	-9.6%	-9.0%
CCc1noc(C)c1C(=O)OC(C)C(=O)c1c(C)[nH]c2ccccc12 (stereo not drawn)	nt	nt	-14.5	nt	nt
Cc1ccc(Cl)cc1NC(=O)C(Cc1ccccc1)N1C(=O)C2C3CCC(C3)C2C1=O (stereo not drawn)	-20.0%	-7.8	5.3	79.4µM*	0.2%
Cc1nnc(NC(=O)CSc2nnc3ncccn23)s1	32.6%	-20.1	-11.4	5.4%	29.2%
CCOC(=S)SCC(=O)Nc1nc(-c2ccc(Br)cc2)cs1	5.01µM*	-6.1	-16.2	6.31µM*	0.1%
Cc1ccc(C)c(N=Nc2nc3ccccc3n2C)c1	3.16µM*	11.0	?	8.91µM*	-21.0%
Clc1ccc(-c2nnc(CSc3nnc(-c4cccs4)n3Cc3ccccc3)o2)cc1	?	nt	-1.7	17.8µM*	-0.5%
CC(C)NC(=S)N/N=C/c1sc(N2CCCCC2)nc1-c1cccs1	1.41µM*	-2.1	-2.4	?	-5.4%
CCOc1ccc2[nH]c3nc(SCC(=O)NCC4CCCO4)nnc3c2c1 (stereo not drawn)	9.1%	-86.1*	-89.9*	?	nt
CC(=O)OC[C@@H]1O[C@@H](O/N=C2/C[C@@H](O)[C@@H](O)[C@@H]3[C@@H]4C(=O)N(C(C)(C)C)C(=O)[C@H]4CC[C@H]23)[C@H](OC(C)=O)[C@H](OC(C)=O)[C@@H]1OC(C)=O	5.1%[10 µM]	nt	nt	-1.0%[10 µM]	nt
COc1ccc(N2CC(C(=O)N3CCN(S(=O)(=O)c4ccc(F)c(F)c4)CC3)CC2=O)c(OC)c1 (stereo not drawn)	nt	2.4	-1.4	nt	nt
SMILES	RORgamma inh	CtBP-E1A blk	Six1-Eya2 inh	Gal4-VP16 FLuc	PKM2 act
COc1ccc([C@]23Cc4cc(OC)c(OC)cc4C(O2)C2=C(CC4(CCCCC4)OC2=O)O3)cc1	9.2%[10 µM]	nt	nt	5.4%[10 µM]	-0.5%[11.5 µM]
CC(=O)Nc1ccc(NS(=O)(=O)c2c(Cl)cccc2Cl)cc1	-2.4%	-6.3	6.7	1.1%	16.6%
CCOc1ccc(OCCC(=O)OCC(=O)N2CCN(S(=O)(=O)c3ccc(Cl)cc3)CC2)cc1	11.2µM*	1.4	-0.2	17.8µM*	2.4%
Cc1c(Nc2cc(N3CCOCC3)c3nonc3c2[N+](=O)[O-])c(=O)n(-c2ccccc2)n1C	-8.6%	nt	nt	-8.2%	-2.0%
COc1cc(Br)cc(C(=O)N2CCc3ccccc32)c1OC	nt	7.3	0.3	nt	nt
C=C(C)CNC(=S)N/N=C/c1ccc(N2CCOCC2)cc1	2µM*	2.9	-8.6	5.01µM*	-1.6%
CC1(C)Cc2cccc(OCC(=O)N3CCN(S(=O)(=O)c4ccc(F)cc4)CC3)c2O1	40.4%	-1.7	-3.3	0.0%	5.9%
